Measurements from PubChem BioAssay.
Activity calls are given as the source filed them.

Assays:
[1] = system: PRMT1 (protein arginine N-methyltransferase 1); test: small molecules binding arginine methyltransferase PRMT1 – biochemical, small-molecule microarray, 635 nm fluorescence, primary screen (AID 1088); details: higher = more signal;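 further: binding of Prmt1 protein to compounds spotted on small-molecule microarray slides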
[2] = growth effects on S. cerevisiae YJM789 – YJM789 clinical isolate, OD600, 24 h, basal, primary screen (AID 1089); details: higher = more signal, called active from +8 up or from −8 down;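 further: growth of clinical yeast isolate S. cerevisiae YJM 789 seeded 1000 cells per well; test concentration not given here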
[3] = S. pombe growth modifiers, basal conditions – strain 972, OD600, 24 h, no modulator, primary screen (AID 1090);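 further: basal condition with compound alone and no growth modifier present; test concentration not given here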; details: S. pombe 972 growth, higher = more signal, called active from +8 up or from −8 down
[4] = budding yeast growth modifiers under rapamycin – strain BY4716, OD600, 96 h, primary screen (AID 1091); further: test concentration not given here; details: S. cerevisiae BY4716 + rapamycin, higher = more signal, called active from +8 up or from −8 down
[5] = target: Torsin-1A-interacting protein 2 (Homo sapiens) (UniProt Q8NFQ8); test: small molecules binding lysate-expressed LULL1 – cell lysate, human LULL1 lysate, 635/667 nm fluorescence, primary screen (AID 1092); details: small-molecule microarray, hLULL1 lysate binding, 635 nm fluorescence; higher = more signal;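 further: probe is lysate of COS7 cells overexpressing human LULL1; score merges per-feature 667 nm fluorescence with signal-to-noise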
Torsin-1A-interacting protein 2 (Homo sapiens), sequence (Q8NFQ8 whole entry, looked up): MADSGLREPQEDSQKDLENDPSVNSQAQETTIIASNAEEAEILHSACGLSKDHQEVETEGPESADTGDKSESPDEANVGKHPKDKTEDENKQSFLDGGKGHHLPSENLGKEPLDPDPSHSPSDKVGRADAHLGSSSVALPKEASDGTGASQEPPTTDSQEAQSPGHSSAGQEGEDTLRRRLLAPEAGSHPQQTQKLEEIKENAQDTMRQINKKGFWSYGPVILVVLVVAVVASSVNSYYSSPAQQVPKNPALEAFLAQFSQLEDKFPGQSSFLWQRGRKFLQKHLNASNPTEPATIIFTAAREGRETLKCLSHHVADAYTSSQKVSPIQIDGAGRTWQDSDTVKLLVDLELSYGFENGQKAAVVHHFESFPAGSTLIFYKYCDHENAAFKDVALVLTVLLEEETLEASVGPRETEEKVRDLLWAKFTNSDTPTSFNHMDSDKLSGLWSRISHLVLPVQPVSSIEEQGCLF

[6] = optical density change of DRC41 E. coli – strain DRC41, OD650, 24 h, E. coli filamentation project, primary screen (AID 1093);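 further: MC1000 strain lacking acrAB efflux and sulA so SOS filamentation is blocked; test concentration not given here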; details: E. coli DRC41 growth, higher = more signal, called active from +8 up or from −8 down
[7] = probe aLefty2 binding to arrayed compounds – biochemical, biotinylated probe, 635/667 nm fluorescence, primary screen (AID 1094); details: small-molecule microarray, higher = more signal;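 further: score merges spot fluorescence near 667 nm with spot signal-to-noise ratio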
[8] = system: Noggin (protein binding on small-molecule microarray); test: small molecules binding Noggin protein – biochemical, 635/667 nm fluorescence, primary screen (AID 1095); details: 635 nm fluorescence, higher = more signal;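 further: score merges 667 nm feature fluorescence with signal to noise over triplicate slides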
[9] = target: Neurogenic locus notch homolog protein 3 (Homo sapiens) (UniProt Q9UM47); test: small molecules binding NOTCH3 protein – biochemical, 635/667 nm fluorescence, primary screen (AID 1096); details: small-molecule microarray, 635 nm fluorescence, higher = more signal
Neurogenic locus notch homolog protein 3 (Homo sapiens), sequence (Q9UM47 whole entry, looked up): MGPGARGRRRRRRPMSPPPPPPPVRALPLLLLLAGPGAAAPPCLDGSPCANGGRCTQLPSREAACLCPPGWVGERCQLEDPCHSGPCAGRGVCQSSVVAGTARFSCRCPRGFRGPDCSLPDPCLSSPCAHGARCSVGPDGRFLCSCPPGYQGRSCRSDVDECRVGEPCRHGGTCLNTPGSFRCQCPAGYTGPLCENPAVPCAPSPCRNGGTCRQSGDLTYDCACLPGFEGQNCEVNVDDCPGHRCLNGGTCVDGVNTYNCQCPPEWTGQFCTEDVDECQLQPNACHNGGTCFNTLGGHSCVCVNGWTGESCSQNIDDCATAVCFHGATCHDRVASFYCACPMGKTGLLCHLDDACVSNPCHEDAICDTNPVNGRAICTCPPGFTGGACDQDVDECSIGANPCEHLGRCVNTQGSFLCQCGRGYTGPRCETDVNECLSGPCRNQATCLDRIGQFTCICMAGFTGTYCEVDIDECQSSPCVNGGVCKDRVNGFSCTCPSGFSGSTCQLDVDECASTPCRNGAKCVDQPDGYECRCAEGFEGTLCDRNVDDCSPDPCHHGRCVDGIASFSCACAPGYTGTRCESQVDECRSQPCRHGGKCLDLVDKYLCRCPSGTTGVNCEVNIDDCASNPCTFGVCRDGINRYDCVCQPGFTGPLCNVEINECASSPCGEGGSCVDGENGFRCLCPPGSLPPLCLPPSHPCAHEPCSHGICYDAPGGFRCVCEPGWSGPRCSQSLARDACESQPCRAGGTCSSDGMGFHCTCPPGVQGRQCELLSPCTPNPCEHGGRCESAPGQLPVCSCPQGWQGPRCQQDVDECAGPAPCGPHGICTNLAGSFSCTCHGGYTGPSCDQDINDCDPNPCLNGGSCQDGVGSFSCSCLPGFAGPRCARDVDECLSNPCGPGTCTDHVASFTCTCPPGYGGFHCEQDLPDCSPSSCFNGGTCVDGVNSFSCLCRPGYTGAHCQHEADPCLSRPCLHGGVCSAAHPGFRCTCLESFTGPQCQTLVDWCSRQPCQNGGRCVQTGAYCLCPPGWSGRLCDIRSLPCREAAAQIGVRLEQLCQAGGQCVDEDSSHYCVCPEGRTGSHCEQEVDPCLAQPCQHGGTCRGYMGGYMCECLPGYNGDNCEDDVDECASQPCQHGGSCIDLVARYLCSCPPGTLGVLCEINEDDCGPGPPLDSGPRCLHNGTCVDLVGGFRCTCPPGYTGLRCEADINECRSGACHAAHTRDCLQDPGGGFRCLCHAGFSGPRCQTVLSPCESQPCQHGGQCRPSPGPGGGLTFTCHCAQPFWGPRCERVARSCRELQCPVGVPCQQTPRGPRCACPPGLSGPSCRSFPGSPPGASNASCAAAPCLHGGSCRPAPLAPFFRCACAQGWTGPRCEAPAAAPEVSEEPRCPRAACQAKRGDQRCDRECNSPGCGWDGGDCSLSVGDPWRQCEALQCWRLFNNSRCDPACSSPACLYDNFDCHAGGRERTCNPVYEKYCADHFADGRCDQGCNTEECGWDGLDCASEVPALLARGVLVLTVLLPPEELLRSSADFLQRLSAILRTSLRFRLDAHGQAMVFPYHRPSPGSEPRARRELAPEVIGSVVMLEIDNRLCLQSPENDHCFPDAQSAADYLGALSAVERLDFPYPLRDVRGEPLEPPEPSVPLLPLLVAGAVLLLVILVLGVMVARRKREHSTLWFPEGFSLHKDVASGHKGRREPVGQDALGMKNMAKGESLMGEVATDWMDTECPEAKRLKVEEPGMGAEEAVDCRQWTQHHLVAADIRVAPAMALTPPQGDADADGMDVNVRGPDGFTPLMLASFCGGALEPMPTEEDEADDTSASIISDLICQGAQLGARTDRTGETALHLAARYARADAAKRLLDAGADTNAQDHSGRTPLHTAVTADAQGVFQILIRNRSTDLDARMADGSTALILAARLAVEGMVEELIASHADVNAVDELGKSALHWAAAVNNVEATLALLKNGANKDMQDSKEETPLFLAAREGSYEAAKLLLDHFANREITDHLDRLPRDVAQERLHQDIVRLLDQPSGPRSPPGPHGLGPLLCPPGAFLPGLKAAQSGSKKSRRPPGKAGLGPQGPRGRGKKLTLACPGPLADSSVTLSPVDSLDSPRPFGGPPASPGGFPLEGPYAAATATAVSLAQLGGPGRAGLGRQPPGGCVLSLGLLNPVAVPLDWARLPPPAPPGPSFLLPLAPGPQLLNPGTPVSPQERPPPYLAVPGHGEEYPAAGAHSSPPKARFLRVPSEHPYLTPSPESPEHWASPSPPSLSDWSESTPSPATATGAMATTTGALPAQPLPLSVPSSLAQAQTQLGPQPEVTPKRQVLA

[10] = probe aEGFR binding to arrayed compounds – biochemical, biotinylated probe, 635/667 nm fluorescence, primary screen (AID 1097); details: small-molecule microarray, higher = more signal;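 further: probe is a biotinylated anti-EGFR antibody binding compounds printed on slides; score combines fluorescence near 667 nm and signal to noise of each spot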

SMILES	composite z-score [1]	z-score [2]	z-score [3]	z-score [4]	composite z-score [5]	z-score [6]	composite z-score [7]	composite z-score [8]	composite z-score [9]	composite z-score [10]
COC(=O)[C@@]1(Cc2ccccc2)[C@H]2c3cc(C(=O)N(C)C)n(Cc4ccsc4Br)c3C[C@H]2CN1C(=O)c1ccccc1	-0.481	1.04 (inactive)	1.17 (inactive)	2.66 (inactive)	3.32	0.166 (inactive)	0.313	0.0244	1.05	0.196
COc1ccc([C@H]2OC[C@@H]3C[C@@H](Cc4ccccc4)C(=O)N32)cc1	0.758	-2.03 (inactive)	-3.18 (inactive)	4.07 (inactive)	0.0239	-0.468 (inactive)	-0.103	0.892	0.75	-0.0299
CC(=O)n1cc(C(O)C2C=CC3C(=O)N(c4ccccc4)C(=O)C3N2Nc2ccc([N+](=O)[O-])cc2)c2ccccc21 (stereo not given)	1.45	-0.701 (inactive)	0.451 (inactive)	2.05 (inactive)	3.28	-0.567 (inactive)	0.534	-0.386	1.06	-0.0355
CCCC[C@@H]1C[C@H]1[C@@H](NC(=O)C(C)(C)C)c1ccc(C(F)(F)F)cc1	0.648	0.213 (inactive)	-2.71 (inactive)	0.329 (inactive)	0.918	-1.67 (inactive)	0.0823	-1.46	-0.434	-0.236
C=CCOC(=O)[C@@H]1[C@H]2C(=O)O[C@H](c3ccccc3)[C@H](c3ccccc3)N2[C@H](c2ccc(OCCOC(=O)[C@@H]3C[C@@H]4C(=O)NCC(=O)N4[C@@H]3c3ccc(O)cc3)cc2)[C@@]12C(=O)Nc1ccc(I)cc12	1.55	0.218 (inactive)	0.985 (inactive)	2.85 (inactive)	2.54	0.5 (inactive)	-0.171	1.58	0.859	-0.154
C=C(/C(=C/C[C@H](OC(C)=O)c1ccccc1OCCO)c1cnc2ccccc2c1)C(C)C	0.491	0.0556 (inactive)	-0.0759 (inactive)	1.11 (inactive)	1.85	-0.0733 (inactive)	-0.0251	1.24	0.909	-0.044
C=CC(=C)[C@H]1Oc2ccccc2S(=O)(=O)N2CCC[C@@H]12	-1.3	-0.946 (inactive)	-2.71 (inactive)	-0.601 (inactive)	-0.562	-0.504 (inactive)	0.0189	0.518	-0.406	-0.152
COCCOC(=O)N1C(=O)[C@@]2(c3ccccc31)[C@H](c1ccccc1OCCO)N1[C@H](c3ccccc3)[C@H](c3ccccc3)OC(=O)[C@H]1[C@@H]2C(=O)N1CCN(c2ncccn2)CC1	1.54	1.68 (inactive)	1.58 (inactive)	8.88 (active)	2.59	0.22 (inactive)	-0.0529	0.994	1.11	-0.12
O=C(CS)NCCCCCCNC(=O)[C@@H]1C[C@@H]2C(=O)N[C@@H](Cc3ccccc3)C(=O)N2[C@@H]1c1cccc(OCCO)c1	1.54	-0.485 (inactive)	0.279 (inactive)	0.211 (inactive)	2.92	-1.21 (inactive)	0.0747	0.988	1.04	0.122
CC1(C)[C@@H]2CC(C(O)C3C=CC4C(=O)N(c5ccccc5)C(=O)C4N3Nc3ccc([N+](=O)[O-])cc3)=C[C@H]1C2 (stereo not given in full)	1.55	-0.0209 (inactive)	0.287 (inactive)	2.09 (inactive)	3.71	-0.692 (inactive)	0.109	0.375	1.03	0.184
COC(=O)C(CC#Cc1ccc2c(c1)[C@]1(C(=O)N2)[C@H](C(=O)Nc2nc3ccccc3s2)[C@H]2C(=O)O[C@H](c3ccccc3)[C@H](c3ccccc3)N2[C@@H]1c1ccc(O)cc1)C(=O)OC	1.55	0.424 (inactive)	0.301 (inactive)	0.746 (inactive)	2.82	-1.05 (inactive)	-0.0258	0.709	1.03	0.221
COC(=O)[C@@]1(CCC(=O)OC(C)(C)C)N=C(c2ccc(OCCCO)cc2)O[C@H]1c1ccccc1N=[N+]=[N-]	1.28	0.0049 (inactive)	-0.786 (inactive)	33.6 (active)	1.83	0.817 (inactive)	-0.309	0.714	0.388	-0.0828
C=CCOC(=O)[C@H]1[C@@H]2C(=O)O[C@@H](c3ccccc3)[C@@H](c3ccccc3)N2[C@@H](c2ccc(OCCOC(=O)[C@@H]3C[C@@H]4C(=O)N[C@@H](CC(C)C)C(=O)N4[C@@H]3c3ccc(O)cc3)cc2)[C@]12C(=O)Nc1ccccc12	1.53	0.963 (inactive)	1.32 (inactive)	4.11 (inactive)	3.2	0.703 (inactive)	0.115	1.49	1.1	0.0195
CN1C(=O)C2C=CC(C(O)C#Cc3ccccc3)N(N3CCCCC3)C2C1=O (stereo not given)	0.436	0.54 (inactive)	-0.126 (inactive)	-0.296 (inactive)	0.58	0.0497 (inactive)	0.529	-0.287	0.964	0.647
COc1ccc(CCNC(=O)[C@@]2(C)c3ccccc3C(=O)N(C(C)C)[C@H]2c2ccc(CO)cc2)cc1	0.601	-0.122 (inactive)	-0.366 (inactive)	-0.321 (inactive)	2.15	0.721 (inactive)	-0.107	0.456	-0.399	0.0117
C=CCC(OC(C)=O)[C@@H]1[C@@H](N(Cc2cc3ccccc3o2)C(=O)c2cccc3ccccc23)c2cc(OCCCO)ccc2N1C(=O)c1ccc(-c2ccccc2)cc1 (stereo not given in full)	-0.101	0.109 (inactive)	-0.847 (inactive)	0.0344 (inactive)	0.581	1.78 (inactive)	-0.0674	0.293	-0.527	0.0969
CC1(C)C2C=C(C(O)C3C=CC4C(=O)NC(=O)C4N3Nc3ccc(Cl)cc3Cl)C[C@@H]1C2 (stereo not given in full)	0.804	-7.63 (inactive)	-6.77 (inactive)	0.722 (inactive)	1.33	-2.98 (inactive)	0.374	0.178	0.996	0.279
O=C1C2C=CC(C(O)CCc3ccccc3)N(Nc3ccccc3F)C2C(=O)N1c1ccccc1 (stereo not given)	1.49	-0.566 (inactive)	0.624 (inactive)	-0.378 (inactive)	3.28	-0.0741 (inactive)	0.183	0.279	1.08	0.0059
O=C1O[C@@H](c2ccccc2)[C@@H](c2ccccc2)N2[C@@H](c3ccccc3OCCO)[C@]3(C(=O)Nc4ccc(C#CC5=CCCCC5)cc43)[C@@H](C(=O)N3CCCCCCC3)[C@H]12	1.53	1.1 (inactive)	-0.354 (inactive)	2.02 (inactive)	4.38	-0.641 (inactive)	1.74	1.88	1.02	1.34
O=C(c1ccccc1)N1Cc2ccccc2C[C@@]2(COC(c3ccc(OCCCO)cc3)=N2)C1=O	1.55	-1.1 (inactive)	-11.1 (active)	3.57 (inactive)	3.39	0.0571 (inactive)	0.0478	0.779	1.04	-0.0439
O=C1NC(=O)C2C1C=CC(C(O)c1cccs1)N2Nc1ccc(Cl)cc1Cl (stereo not given)	0.407	1.01 (inactive)	0.186 (inactive)	1.74 (inactive)	2.37	-0.0056 (inactive)	-0.0333	-0.394	-0.23	-0.0476
C=C[C@H](CO)NS(=O)(=O)c1ccc(Br)cc1	-0.0224	0.198 (inactive)	-1.53 (inactive)	-0.135 (inactive)	0.676	1.29 (inactive)	0.0467	0.19	-0.342	-0.0302
O=C1NC(=O)C2C1C=CC(C(O)c1cc(C(F)(F)F)cc(C(F)(F)F)c1)N2Nc1ccccn1 (stereo not given)	0.463	0.307 (inactive)	1.19 (inactive)	-0.697 (inactive)	1.21	-1.02 (inactive)	0.05	0.159	0.429	-0.129
Cc1ccc(S[C@]2(C(=O)NCCCN(C)C)CC(=O)N(Cc3cc(C(F)(F)F)cc(C(F)(F)F)c3)[C@@H]2c2ccc(CO)cc2I)cc1	-0.371	-1.17 (inactive)	-3.06 (inactive)	1.03 (inactive)	1.77	0.888 (inactive)	0.269	-1.64	-0.937	-0.0246
COC(=O)[C@@]1(Cc2ccc(OC)cc2)[C@H]2c3cc(C(=O)N(C)C)n(Cc4ccccn4)c3C[C@H]2CN1C(=O)c1ccccc1	-1.12	0.0106 (inactive)	0.785 (inactive)	0.144 (inactive)	3.08	-0.621 (inactive)	0.282	-1.12	0.0171	-0.0355
COC(=O)[C@@]1(Cc2ccc(F)cc2)[C@H]2c3cc(C(=O)N4CCCC4)n(CCCNc4ncc(C(F)(F)F)cc4Cl)c3C[C@H]2CN1C(=O)c1ccccc1	-0.954	1.62 (inactive)	2.15 (inactive)	2.65 (inactive)	2.65	-0.87 (inactive)	0.83	-0.756	0.696	0.476
C=CCOC(=O)[C@H]1[C@@H]2C(=O)O[C@@H](c3ccccc3)[C@@H](c3ccccc3)N2[C@@H](c2ccc(OCCOC(=O)[C@@H]3C[C@@H]4C(=O)N[C@@H](CCCCNC(C)=O)C(=O)N4[C@@H]3c3ccc(O)cc3)cc2)[C@]12C(=O)Nc1ccccc12	1.54	1.7 (inactive)	-0.133 (inactive)	3.53 (inactive)	2.6	-0.264 (inactive)	0.0025	1.14	1.08	-0.0625
CCCCCCc1nc(-c2cc(C)c(OC)c(C)c2)cc2c1[Si](C(C)C)(C(C)C)OC2	1	-0.389 (inactive)	-0.114 (inactive)	-0.264 (inactive)	-0.0784	0.344 (inactive)	-0.0575	0.187	-0.129	-0.0828
